tested on: FGFR3; conditions: Compound Concentration (nM):1000
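Also: KINOMEscan scanMAX binding as percent activity remaining versus control; lower means stronger binding.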

`CN(C)CCNC(=O)Nc1ccc(N(C)c2ccnc(Nc3ccc(CS(C)(=O)=O)cc3)n2)cc1.Cl` [GW830900A] and `CN1CCN(C(=O)c2ccc(NC(=O)Nc3ccc(N(C)c4ccnc(Nc5ccc(CS(C)(=O)=O)cc5)n4)cc3)cc2)CC1.Cl` [GW830263A] are the same in “Percent Control” value: 100% for the first, 100% for the second.

Going from `C/C(Nc1ccc(S(N)(=O)=O)cc1)=C1/C(=O)Nc2ccccc21` [GW335962X] to `NS(=O)(=O)c1ccc(N/N=C2\C(=O)Nc3ccc(Cl)cc32)cc1` [GW280670X], the “Percent Control” value rises from 97% to 100%.

`Cc1cc(O)cc(C)c1/C=C/c1cncc(C(N)=O)c1` [GW435821X] and `COc1cc(/C=N/Nc2ncnc3[nH]ncc23)ccc1O` [GW578748X] are the same in “Percent Control” value: 100% for the first, 100% for the second.

Going from `COc1cc(C)c(N(C)C(=O)CN(C)C)cc1Nc1nc(Nc2cccc(F)c2C(N)=O)c2cc[nH]c2n1` [GSK2219385] to `COc1cc(N2CCN(C(C)C)CC2)ccc1Nc1nc(Nc2ccc(F)cc2C(=O)NC[C@@H](O)CO)c2cc[nH]c2n1` [GSK1392956A], the “Percent Control” value rises from 78% to 97%.

Going from `COC(=O)Nc1nc2ccc(Oc3ccc(NC(=O)Nc4cc(C(F)(F)F)ccc4F)cc3)cc2s1.Cl` [GW693917A] to `Cl.O=C(Nc1ccc(Oc2ccc3[nH]c(NC(=O)c4ccco4)nc3c2)cc1)Nc1cc(C(F)(F)F)ccc1F` [GW683134A], the “Percent Control” value rises from 70% to 84%.

Going from `NS(=O)(=O)c1ccc(Nc2ncc(-c3ccccc3)o2)cc1` [GW572399X] to `CCS(=O)(=O)c1ccc(OC)c(Nc2ncc(-c3cccc(F)c3)o2)c1` [GW621970X], the “Percent Control” value falls from 100% to 11%.

`CN(C)c1cc2c(Nc3ccc4c(cnn4Cc4ccccc4)c3)ncnc2cn1` [GW282974X] and `COc1cc2ncnc(Nc3ccc4c(cnn4Cc4ccccc4)c3)c2cc1OC.Cl` [GW282449A] are the same in “Percent Control” value: 100% for the first, 100% for the second.

Going from `CCc1ccc(Oc2nccc(-c3c(-c4ccc(F)cc4)ncn3C3CCNCC3)n2)cc1` [SB-242719] to `COc1ccc2cc(-c3c(-c4ccncc4)nc(-c4ccc(S(C)(=O)=O)cc4C)n3C)ccc2c1` [SB-633825], the “Percent Control” value falls from 100% to 76%.

First: Nc1ncnc2occ(-c3ccc(NC(=O)Nc4cc(C(F)(F)F)ccc4F)cc3)c12 [GW770249X]
Second: Cl.O=C(Nc1ccc(Oc2ccc3[nH]c(NC(=O)c4ccccc4)nc3c2)cc1)Nc1cc(C(F)(F)F)ccc1F [GW709042A]
The “Percent Control” value of the first is lower: 77% for the first, 100% for the second.

Compared with `COc1cc2ncn(-c3cc(O[C@H](C)c4ccccc4Cl)c(C(N)=O)s3)c2cc1OC` [GSK237701A], `C[C@@H](Oc1cc(-n2cnc3ccc(OC4CCN(C)CC4)cc32)sc1C(N)=O)c1ccccc1Cl` [GSK579289A] is higher in “Percent Control” value: 57% for the first, 86% for the second.

Compared with `COc1ccc(COc2ccc(Cc3cnc(N)nc3N)cc2OC)cc1` [GW632580X], `CCS(=O)(=O)c1ccc(OC)c(Nc2ncc(-c3cccc(OC)c3)o2)c1` [GW580509X] is lower in “Percent Control” value: 95% for the first, 44% for the second.

`CCn1c(-c2nonc2N)nc2c(C#CC(C)(C)O)nc(OCCNC)cc21.Cl` [GSK949675] and `Cl.O=C(O[C@H]1CN[C@H](C#Cc2cc3ncnc(Nc4ccc5c(cnn5Cc5ccccc5)c4)c3s2)C1)N1CCOCC1` [GSK200398A] are the same in “Percent Control” value: 100% for the first, 100% for the second.

`Cl.c1ccc(Cc2nc3ccc(Nc4ncnc5ccccc45)cc3[nH]2)cc1` [GR269666A] and `Cl.O=S1CCN(Cc2ccc(-c3ccc4ncnc(Nc5ccc(OCc6ccccc6)c(F)c5)c4c3)o2)CC1` [GW576924A] are the same in “Percent Control” value: 100% for the first, 100% for the second.

First: CC1=C(C(=O)Nc2ccc3[nH]ncc3c2)C(c2ccc(Cl)c(Cl)c2)CC(=O)N1 (stereo not shown) [GSK299115A]
Second: CC1=C(C(=O)Nc2ccc3[nH]ncc3c2)C(c2ccc3ccccc3c2)CC(=O)N1 (stereo not shown) [GSK270822A]
The “Percent Control” value of the first is higher: 84% for the first, 73% for the second.

`COc1cccc(-n2ncc3c(N/N=C/c4ccncc4)ncnc32)c1` [GW784752X] and `COc1cc(C=NNc2ncnc3c2cnn3-c2ccccc2)ccc1O` [GW513184X] are the same in “Percent Control” value: 100% for the first, 100% for the second.

`CC(C)COC(=O)c1ccc2c(c1)/C(=C/Nc1ccc(S(N)(=O)=O)cc1)C(=O)N2` [GW416981X] and `NS(=O)(=O)c1ccc(N/N=C2\C(=O)Nc3ccc(C(=O)NCCc4c[nH]cn4)cc32)cc1` [GW300660X] are the same in “Percent Control” value: 100% for the first, 100% for the second.

Compared with `COc1ccc2[nH]c3c4[nH]c5ccc(OC)cc5c4c4c(c3c2c1)C(=O)NC4=O` [GW296115X], `COc1ccccc1-c1cc(/C=C2\C(=O)Nc3ncc(Br)cc32)cc(Br)c1O` [GW442130X] is higher in “Percent Control” value: 93% for the first, 100% for the second.

`COc1ccc2c(-c3ccnc(Nc4cccc(OC(F)(F)F)c4)n3)cnn2n1` [GW810372X] and `COc1cccc(-c2c[nH]c3c(N/N=C/c4ccncc4)ncnc23)c1` [GW814408X] are the same in “Percent Control” value: 100% for the first, 100% for the second.

Going from `O=C1Nc2ccc(C(=O)c3ccco3)cc2C1=Cc1cc(Cl)c(O)c(Cl)c1` [GW406108X] to `NS(=O)(=O)c1ccc(N/N=C2\C(=O)Nc3ccc(C(=O)NCc4ccncc4)cc32)cc1` [GW300657X], the “Percent Control” value rises from 78% to 82%.

`O=C(Nc1n[nH]c2nc(-c3ccc(O)cc3)c(Br)cc12)C1CC1` [SB-725317] and `NS(=O)(=O)c1ccc(N/N=C2\C(=O)Nc3ccc(-c4cnco4)cc32)cc1` [GW276655] are the same in “Percent Control” value: 100% for the first, 100% for the second.

From article PMC7826789 (International Journal of Molecular Sciences, 2021)
